From PubChem BioAssay (EPA / NIEHS)
The source made the active and inactive calls. The calls were made as follows: active = hit-call score of the fitted dose curve at least 0.9, where 1 is the maximum; inactive = score below 0.9.

Columns and labels:
Details in all cases: mRNA level, 48 h; actives raise or lower the signal
[1] = read-out: ATP-citrate lyase (ACLY), ACLY (gene 47); assay: LTEA_HepaRG_ACLY: Life Technologies and Expression Analysis (LTEA) Assay for ATP-citrate lyase (ACLY) using HepaRG (AID 2283466)
Procedure, shortened: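 HepaRG, 48 h exposure, 8-pt half-log dilutions (top 100 uM), 0.5% DMSO. Readout: ACLY mRNA, TaqMan qRT-PCR, housekeeping-normalized (ACTB/GAPDH/POLR2A). Bidirectional curve fit vs DMSO.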

[2] = read-out: Peroxisomal acyl-coenzyme A oxidase 1 (ACOX1) gene, ACOX1 (gene 51); assay: LTEA_HepaRG_ACOX1: Life Technologies and Expression Analysis (LTEA) Assay for Peroxisomal acyl-coenzyme A oxidase 1 (ACOX1) gene using HepaRG (AID 2283467)
Procedure, shortened: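 Measured by qRT-PCR against three housekeeping genes: ACOX1 transcript change in human HepaRG cells after 48 h dosing. Concentrations ran up to 100 uM in half-log steps. Curves were fitted bidirectionally relative to 0.5% DMSO.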

[3] = read-out: Alkaline Phosphatase, Placental (ALPP) gene, ALPP (gene 250); assay: LTEA_HepaRG_ALPP: Life Technologies and Expression Analysis (LTEA) Assay for Alkaline Phosphatase, Placental (ALPP) gene using HepaRG (AID 2283468);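 as to AC50: differentiated human HepaRG liver cells in serum-free induction medium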
Procedure, shortened: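 qRT-PCR readout of ALPP mRNA (Fluidigm TaqMan), normalized to ACTB/GAPDH/POLR2A, after 48 h chemical exposure of HepaRG cells; 8-point half-log series, top 100 uM, 0.5% DMSO vehicle. Bidirectional curve fit versus DMSO baseline.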

[4] = read-out: Bcl-2 (BAD) gene, BAD (gene 572); assay: LTEA_HepaRG_BAD: Life Technologies and Expression Analysis (LTEA) Assay for Bcl-2 (BAD) gene using HepaRG (AID 2283469)
Procedure, shortened: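 BAD transcript change, measured by qRT-PCR against three housekeeping genes and fitted in both directions relative to 0.5% DMSO, after 48 h chemical treatment of human HepaRG liver cells at concentrations up to 100 uM.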

[5] = read-out: Bcl-2 (BAX) gene, BAX (gene 581); assay: LTEA_HepaRG_BAX: Life Technologies and Expression Analysis (LTEA) Assay for Bcl-2 (BAX) gene using HepaRG (AID 2283470)
Procedure, shortened: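 HepaRG (human liver), 48 h exposure, duplicate wells. 8-pt curve, half-log from 100 uM, 0.5% DMSO. BAX transcript by TaqMan qRT-PCR; ACTB/GAPDH/POLR2A normalization; gain or loss vs DMSO baseline.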

[6] = read-out: adenosine kinase (ADK) gene, ADK (gene 132); assay: LTEA_HepaRG_ADK: Life Technologies and Expression Analysis (LTEA) Assay for adenosine kinase (ADK) gene using HepaRG (AID 2283471)
Procedure, shortened: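 Differentiated HepaRG cells dosed 48 h in serum-free induction medium, 0.5% DMSO vehicle, eight half-log concentrations from 100 uM, in duplicate. ADK mRNA by TaqMan qRT-PCR normalised to ACTB, GAPDH, POLR2A; bidirectional fit versus DMSO.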

[7] = read-out: Alpha-fetoprotein (AFP) gene, AFP (gene 174); assay: LTEA_HepaRG_AFP: Life Technologies and Expression Analysis (LTEA) Assay for Alpha-fetoprotein (AFP) gene using HepaRG (AID 2283472)
Procedure, shortened: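 HepaRG, single lot; 48 h post-plating -> serum-free induction medium; cpd 8-pt, 100 uM top, half-log, 0.5% DMSO, duplicate, 48 h. RNA -> qRT-PCR AFP, norm ACTB/GAPDH/POLR2A. Bidirectional fit vs DMSO.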

BCL2L11 (gene 10018) = assay: LTEA_HepaRG_BCL2L11: Life Technologies and Expression Analysis (LTEA) Assay for Bcl-2 (BCL2L11) gene using HepaRG (AID 2283473)
Procedure, shortened: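 HepaRG, 48 h exposure, 8-pt half-log series from 100 uM in 0.5% DMSO, duplicates; qRT-PCR (Fluidigm TaqMan) for BCL2L11, housekeeping-normalized; bidirectional curve fit relative to DMSO baseline.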

[8] = read-out: Apolipoprotein A-V (APOA5) gene, APOA5 (gene 116519); assay: LTEA_HepaRG_APOA5: Life Technologies and Expression Analysis (LTEA) Assay for Apolipoprotein A-V (APOA5) gene using HepaRG (AID 2283474)
Procedure, shortened: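 HepaRG, 48 h chemical exposure in serum-free induction medium, 8-pt half-log series (top 100 uM), 0.5% DMSO vehicle, duplicates. Readout: APOA5 mRNA by qRT-PCR, housekeeping-normalized; bidirectional fit vs DMSO baseline.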

[9] = read-out: Apoptosis regulator Bcl-2 (Homo sapiens) (UniProt P10415); assay: LTEA_HepaRG_BCL2: Life Technologies and Expression Analysis (LTEA) Assay for Bcl-2 gene using HepaRG (AID 2283475)
Procedure, shortened: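 HepaRG, plated 48 h then switched to serum-free induction medium; dosed 48 h, 8 conc. (max 100 uM, half-log steps), duplicate, 0.5% DMSO. Lysis in RLT, RNA isolated, TaqMan qRT-PCR for BCL2; ACTB/GAPDH/POLR2A normalisation; bidirectional fit vs DMSO.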

[10] = read-out: Bcl-2 (BID) gene, BID (gene 637); assay: LTEA_HepaRG_BID: Life Technologies and Expression Analysis (LTEA) Assay for Bcl-2 (BID) gene using HepaRG (AID 2283476)
Procedure, shortened: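 Transcript levels of BID, measured by qRT-PCR and normalized to three housekeeping genes, were fitted bidirectionally against DMSO controls. Cells were HepaRG, dosed 48 h at up to 100 uM.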

Caspase-3 (Homo sapiens) = Caspase-3 (Homo sapiens) (UniProt P42574); assay: LTEA_HepaRG_CASP3: Life Technologies and Expression Analysis (LTEA) Assay for cysteine-aspartic acid protease (CASP3) using HepaRG (AID 2283477)
Procedure, shortened: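 HepaRG, 48 h exposure, 8 conc. (top 100 uM, half-log steps, duplicate), 0.5% DMSO vehicle; qRT-PCR of CASP3 transcript, housekeeping-normalised (ACTB/GAPDH/POLR2A); bidirectional curve fit vs DMSO baseline.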

[11] = read-out: cysteine-aspartic acid protease (CASP8), CASP8 (gene 841); assay: LTEA_HepaRG_CASP8: Life Technologies and Expression Analysis (LTEA) Assay for cysteine-aspartic acid protease (CASP8) using HepaRG (AID 2283480)
Procedure, shortened: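 HepaRG, 48 h exposure, duplicate wells; 8 conc, half-log from 100 uM, 0.5% DMSO. Serum-free induction medium. CASP8 mRNA by TaqMan qRT-PCR, norm. ACTB/GAPDH/POLR2A; gain/loss fitted vs DMSO.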

[12] = read-out: Cytochrome P450 (CYP24A1), CYP24A1 (gene 1591); assay: LTEA_HepaRG_CYP24A1: Life Technologies and Expression Analysis (LTEA) Assay for Cytochrome P450 (CYP24A1) using HepaRG (AID 2283478)
Procedure, shortened: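 qRT-PCR read-out: CYP24A1 transcript levels normalized to three housekeeping genes, bidirectional curve fits against 0.5% DMSO baseline. Human HepaRG cells treated 48 h with chemicals at eight concentrations from 100 uM in half-log steps.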

[13] = read-out: Cytochrome P450 (CYP1A2), CYP1A2 (gene 1544); assay: LTEA_HepaRG_CYP1A2: Life Technologies and Expression Analysis (LTEA) Assay for Cytochrome P450 (CYP1A2) using HepaRG (AID 2283479)
Procedure, shortened: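 HepaRG, 48 h exposure, top 100 uM, half-log 8-pt, 0.5% DMSO vehicle, duplicates. Readout: TaqMan qRT-PCR of CYP1A2 mRNA, housekeeping-normalized (ACTB/GAPDH/POLR2A). Gain/loss fit relative to DMSO baseline.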

[14] = read-out: Cytochrome P450 (CYP2B6), CYP2B6 (gene 1555); assay: LTEA_HepaRG_CYP2B6: Life Technologies and Expression Analysis (LTEA) Assay for Cytochrome P450 (CYP2B6) using HepaRG (AID 2283481)
Procedure, shortened: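 Read-out is CYP2B6 mRNA by TaqMan qRT-PCR, normalized to three housekeeping genes and fitted bidirectionally against 0.5% DMSO baseline. Human HepaRG cells received test chemicals for 48 h, top concentration 100 uM, half-log dilutions.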

[15] = read-out: Cytochrome P450 2C19 (Homo sapiens) (UniProt P33261); assay: LTEA_HepaRG_CYP2C19: Life Technologies and Expression Analysis (LTEA) Assay for CYP2C19 using HepaRG (AID 2283482)
Procedure, shortened: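 HepaRG, 48 h chemical exposure, 8-pt half-log series from 100 uM in 0.5% DMSO, duplicates. Readout: CYP2C19 mRNA by TaqMan qRT-PCR, housekeeping-normalized. Bidirectional fit vs DMSO baseline; phenobarbital 1mM as induction control.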

CYP2C8 (gene 1558) = assay: LTEA_HepaRG_CYP2C8: Life Technologies and Expression Analysis (LTEA) Assay for CYP2C8 using HepaRG (AID 2283483)
Procedure, shortened: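 CYP2C8 mRNA induction or loss, by qRT-PCR normalized to ACTB/GAPDH/POLR2A, is read in HepaRG cells after 48 h treatment. Concentrations run from 100 uM down in half-log dilutions, with 0.5% DMSO as vehicle and baseline.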

CYP2C9 (gene 1559) = assay: LTEA_HepaRG_CYP2C9: Life Technologies and Expression Analysis (LTEA) Assay for CYP2C9 using HepaRG (AID 2283484)
Procedure, shortened: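 Cells plated 48 h, switched to serum-free induction medium, then treated in duplicate for 48 h at eight concentrations (max 100 uM, 0.5% DMSO). RNA then analysed by qRT-PCR for CYP2C9; curves fitted in both directions relative to DMSO.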

CYP2E1 (gene 1571) = assay: LTEA_HepaRG_CYP2E1: Life Technologies and Expression Analysis (LTEA) Assay for CYP2E1 using HepaRG (AID 2283485)
Procedure, shortened: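 Human liver line HepaRG, plated 48 h, then serum-free induction medium + chemical x 48 h; 8-pt CRC from 100 uM, half-log, 0.5% DMSO, n=2. Readout: CYP2E1 mRNA qRT-PCR vs ACTB/GAPDH/POLR2A; bidirectional fit vs DMSO.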

Measured: AC50

Apoptosis regulator Bcl-2 (Homo sapiens), sequence (P10415 whole entry, looked up): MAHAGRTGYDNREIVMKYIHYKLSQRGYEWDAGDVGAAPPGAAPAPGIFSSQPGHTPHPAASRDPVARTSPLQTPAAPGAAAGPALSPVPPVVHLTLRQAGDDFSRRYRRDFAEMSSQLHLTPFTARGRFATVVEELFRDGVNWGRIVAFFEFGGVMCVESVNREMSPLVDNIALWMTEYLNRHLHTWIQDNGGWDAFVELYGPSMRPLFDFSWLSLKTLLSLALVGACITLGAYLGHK
Cytochrome P450 2C19 (Homo sapiens), sequence (P33261 whole entry, looked up): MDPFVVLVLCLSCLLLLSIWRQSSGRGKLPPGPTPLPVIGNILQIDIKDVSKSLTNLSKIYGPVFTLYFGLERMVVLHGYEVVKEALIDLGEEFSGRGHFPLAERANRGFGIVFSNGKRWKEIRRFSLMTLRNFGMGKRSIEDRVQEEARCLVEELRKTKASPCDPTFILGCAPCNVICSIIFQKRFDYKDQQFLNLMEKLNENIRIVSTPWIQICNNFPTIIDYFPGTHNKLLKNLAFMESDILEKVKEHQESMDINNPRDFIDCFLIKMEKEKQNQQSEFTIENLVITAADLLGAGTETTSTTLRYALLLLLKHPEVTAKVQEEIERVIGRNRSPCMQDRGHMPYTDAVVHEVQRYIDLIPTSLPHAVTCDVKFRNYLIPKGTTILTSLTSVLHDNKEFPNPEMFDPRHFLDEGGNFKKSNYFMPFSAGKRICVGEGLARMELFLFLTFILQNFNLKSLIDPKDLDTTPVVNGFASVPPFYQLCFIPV
Caspase-3 (Homo sapiens), sequence (P42574 whole entry, looked up): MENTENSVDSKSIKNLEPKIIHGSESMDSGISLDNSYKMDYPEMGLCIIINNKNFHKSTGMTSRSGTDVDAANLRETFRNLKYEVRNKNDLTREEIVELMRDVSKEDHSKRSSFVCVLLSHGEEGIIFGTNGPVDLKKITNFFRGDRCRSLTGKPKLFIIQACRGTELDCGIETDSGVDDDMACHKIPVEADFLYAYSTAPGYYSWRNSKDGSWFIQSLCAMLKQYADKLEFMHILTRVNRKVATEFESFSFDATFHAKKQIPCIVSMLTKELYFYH

C[C@]12CC[C@@H]3c4ccc(O)cc4CC[C@H]3[C@@H]1CCC2=O
active: [7] 26.6 µM
not listed: [12] | [13] | [14] | [15] | CYP2C8 (gene 1558) | CYP2C9 (gene 1559) | CYP2E1 (gene 1571)
inactive: all other assays above

Cc1c2ccccc2c(C)c2c1ccc1ccccc12
inactive: [1] | [4] | [6] | [10] | Caspase-3 (Homo sapiens) | [12] | [11]
active: [2] 27.7 µM | [3] 39.7 µM | [5] 63.1 µM | [7] 51.5 µM | BCL2L11 (gene 10018) 29.6 µM | [8] 50 µM | [9] 78.3 µM | [13] 85 µM | [14] 50 µM | [15] 75.9 µM | CYP2C8 (gene 1558) 37.7 µM | CYP2C9 (gene 1559) 37.2 µM | CYP2E1 (gene 1571) 18.8 µM

CC[C@H](NC(=O)c1cc(F)ccc1NS(=O)(=O)c1cccc2cccnc12)c1ccccc1
active: [2] 71.3 µM | [5] 9.47 µM | [7] 32.1 µM | [8] 60.5 µM | [13] 76 µM | [14] 88.2 µM | [15] 0.972 µM | CYP2C9 (gene 1559) 78.5 µM | CYP2E1 (gene 1571) 22.3 µM
not listed: [1] | [3]
inactive: all other assays above

NC(=O)c1nc(-c2cccc(-c3cc(F)ccc3OCC(F)(F)C(F)(F)F)c2)n[nH]1
active: [2] 81.4 µM | [6] 92.8 µM | BCL2L11 (gene 10018) 74.2 µM | CYP2E1 (gene 1571) 16.9 µM
not listed: [1] | [3]
inactive: all other assays above

Cc1cn([C@H]2C[C@H](N=[N+]=[N-])[C@@H](CO)O2)c(=O)[nH]c1=O
not listed: [1]
inactive: all other assays above

O=C(O)c1ccccc1C(=O)OCc1ccccc1
not listed: [1] | [3]
inactive: all other assays above

Cc1cccc2ccccc12
not listed: [1] | [3]
inactive: all other assays above

CCCCCCCCN(C)CCCCCCCC
not listed: [1] | [3] | [12]
inactive: all other assays above

Clc1ccccc1C(c1ccccc1)(c1ccccc1)n1ccnc1
inactive: [10] | Caspase-3 (Homo sapiens) | [12] | [11]
active: [2] 60 µM | [4] 91.3 µM | [5] 12.3 µM | [6] 93 µM | [7] 20.1 µM | BCL2L11 (gene 10018) 50 µM | [8] 20.8 µM | [9] 23 µM | [13] 7.26 µM | [14] 26 µM | [15] 27.4 µM | CYP2C8 (gene 1558) 23.9 µM | CYP2C9 (gene 1559) 93.4 µM | CYP2E1 (gene 1571) 11.3 µM

O=c1c(-c2ccc(O)cc2)coc2cc(O)cc(O)c12
not listed: [1]
inactive: all other assays above

NCc1cccc(C2CCN(C(=O)c3ccc(C#Cc4ccccc4F)o3)CC2)c1
active: [7] 83.7 µM | BCL2L11 (gene 10018) 83.1 µM | [8] 80.5 µM | [10] 79.9 µM | [13] 90 µM | [11] 78 µM | [14] 83 µM | [15] 89.3 µM | CYP2C8 (gene 1558) 94 µM | CYP2C9 (gene 1559) 91.7 µM | CYP2E1 (gene 1571) 79.3 µM
inactive: [2] | [4] | [5] | [6] | [9] | Caspase-3 (Homo sapiens) | [12]

Cc1occc1C(=O)Nc1ccc(C(=O)N2CCC(F)(F)/C(=C\C(=O)N3CCC(N4CCCCC4)CC3)c3ccccc32)cc1
active: [2] 31.2 µM | [7] 44.8 µM | [8] 39 µM | [13] 18.4 µM | [14] 47.4 µM | [15] 43.7 µM | CYP2C8 (gene 1558) 56.5 µM | CYP2C9 (gene 1559) 44.2 µM | CYP2E1 (gene 1571) 31.2 µM
not listed: [1] | [3]
inactive: all other assays above
